# Source: PubChem BioAssay
# The source made the active and inactive calls. Unless noted, no rule for the calls is given here.
# Tests used:
# [1] = compound effects on lung adenocarcinoma cell viability – A549, calcein-AM fluorescence, 48 h, basal, profiling panel (AID 1162); conditions: higher = more signal; also: test concentration not given here
# [2] = compound effects on differentiated 3T3-L1 adipocyte viability – cell-based, 3T3-L1 adipocytes, calcein-AM fluorescence, 48 h, basal, profiling panel (AID 1163); conditions: 3T3-L1 adipocytes viability, higher = more signal; also: test concentration not given here
# [3] = compound effects on hepatocellular carcinoma cell viability – HepG2, calcein-AM fluorescence, 48 h, basal, profiling panel (AID 1164); conditions: higher = more signal; also: test concentration not given here
# [4] = compound effects on multiple myeloma cell viability – MM1S, calcein-AM fluorescence, 48 h, basal, profiling panel (AID 1165); conditions: higher = more signal; also: test concentration not given here
# [5] = calcein-AM signal in unstimulated myeloma cells – cell-based, calcein-AM fluorescence, 48 h, PK04 Diversity Set, profiling panel (AID 1166); conditions: RPMI8226 myeloma viability, higher = more signal;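 also: cells grown under basal conditions without added stimulus; test concentration not given here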
# [6] = JC-1 mitochondrial signal, unstimulated HepG2 cells – cell-based, JC-1 fluorescence, 24 h, 100 nL compound, profiling panel (AID 1167); conditions: HepG2 mitochondrial potential, higher = more signal; also: test concentration not given here
# [7] = JC-1 mitochondrial signal, unstimulated adipocytes – cell-based, JC-1 fluorescence, 3T3-L1 adipocytes, 24 h, 100 nL compound, profiling panel (AID 1168); conditions: JC-1 mitochondrial fluorescence, higher = more signal, called active from +8 up or from −8 down; also: test concentration not given here
# [8] = JC-1 mitochondrial signal, unstimulated myeloma cells – cell-based, JC-1 fluorescence, RPMI8226, 24 h, 100 nL compound, profiling panel (AID 1169); conditions: JC-1 mitochondrial potential fluorescence, higher = more signal; also: test concentration not given here
# [9] = JC-1 mitochondrial signal, unstimulated MM1S myeloma – cell-based, JC-1 fluorescence, 24 h, 100 nL compound, profiling panel (AID 1170); conditions: MM1S mitochondrial potential, higher = more signal; also: test concentration not given here
# [10] = resazurin metabolic signal in A549 cells – cell-based, resazurin fluorescence, 24 h, PK04 Diversity Set, profiling panel (AID 1171); conditions: A549 viability, higher = more signal, called active from +8 up or from −8 down; also: test concentration not given here
# [11] = resazurin metabolic signal in HepG2 cells – cell-based, resazurin fluorescence, 24 h, PK04 Diversity Set, profiling panel (AID 1172); conditions: HepG2 viability, higher = more signal; also: test concentration not given here
# [12] = budding yeast growth changes without added modifier – OD600, strain BY4716, 24 h, basal condition, primary screen (AID 1173); conditions: S. cerevisiae BY4716 growth, OD600, 24 h; higher = more signal, called active from +8 up or from −8 down
# [13] = viability profiling in MM1S myeloma cells – cell-based, resazurin fluorescence, basal, 24 h, PK04 Diversity Set, profiling panel (AID 1174); conditions: higher = more signal, called active from +8 up or from −8 down; also: test concentration not given here
# [14] = target: Dihydroorotate dehydrogenase (quinone), mitochondrial (Plasmodium falciparum (isolate 3D7)) (UniProt Q08210); assay: inhibition of P. falciparum DHODH – biochemical, C-terminal His tag, absorbance 600 nm, primary screen (AID 1175); conditions: PfDHODH enzyme, DCIP absorbance 600 nm; higher = more signal, called active from +8 up or from −8 down;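 also: recombinant parasite enzyme with a five histidine tag at its C terminus; test concentration not given here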
# Dihydroorotate dehydrogenase (quinone), mitochondrial (Plasmodium falciparum (isolate 3D7)), sequence (Q08210 whole entry, looked up): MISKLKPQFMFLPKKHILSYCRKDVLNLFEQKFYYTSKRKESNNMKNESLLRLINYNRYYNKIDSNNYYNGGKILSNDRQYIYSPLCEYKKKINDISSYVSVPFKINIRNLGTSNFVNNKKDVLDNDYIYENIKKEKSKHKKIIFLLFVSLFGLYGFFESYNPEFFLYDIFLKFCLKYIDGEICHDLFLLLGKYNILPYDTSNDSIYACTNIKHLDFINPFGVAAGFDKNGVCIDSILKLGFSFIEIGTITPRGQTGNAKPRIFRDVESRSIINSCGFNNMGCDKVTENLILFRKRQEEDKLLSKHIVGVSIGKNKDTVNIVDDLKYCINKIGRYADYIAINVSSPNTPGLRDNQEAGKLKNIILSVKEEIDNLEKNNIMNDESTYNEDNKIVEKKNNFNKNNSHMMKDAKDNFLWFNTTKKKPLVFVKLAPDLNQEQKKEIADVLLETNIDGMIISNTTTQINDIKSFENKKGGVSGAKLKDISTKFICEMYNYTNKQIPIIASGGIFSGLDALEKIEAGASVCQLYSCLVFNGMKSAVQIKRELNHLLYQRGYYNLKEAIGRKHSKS
# [15] = inhibition of PAO1 biofilm formation – strain PAO1, LB-PBS medium, absorbance 600 nm, primary screen (AID 1176); also: test concentration not given here; conditions: P. aeruginosa PAO1 growth/biofilm, A600, 12 h; higher = more signal
# [16] = growth modulation of vineyard yeast isolate – strain RM11-1a, OD600, basal, 24 h, primary screen (AID 1177);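 also: cultures grown under basal conditions with no added stressor; test concentration not given here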; conditions: S. cerevisiae RM11-1a growth, OD600, 24 h; higher = more signal, called active from +8 up or from −8 down
# [17] = growth of efflux-deficient E. coli DRC39 – strain DRC39, OD650, 24 h, E. coli filamentation inducers, primary screen (AID 1178);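 also: growth measured as culture turbidity by optical density at 650 nm; test concentration not given here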; conditions: E. coli DRC39 acrAB, higher = more signal, called active from +8 up or from −8 down
# [18] = growth of efflux-deficient E. coli DRC39 – strain DRC39, OD650, 48 h, E. coli filamentation inducers, primary screen (AID 1179);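 also: screen aims at cell division blockers that make cells filament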; conditions: E. coli DRC39 delta-acrAB growth, higher = more signal, called active from +8 up or from −8 down
# [19] = viability profiling in RPMI8226 myeloma cells – cell-based, resazurin fluorescence, basal, 24 h, PK04 Diversity Set, profiling panel (AID 1180); conditions: higher = more signal;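 also: RPMI8826 multiple myeloma cell line at 5000 cells per well; test concentration not given here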
# [20] = target: E3 ubiquitin-protein ligase XIAP (Homo sapiens) (UniProt P98170); assay: small molecules binding XIAP protein – biophysical, small-molecule microarray, fluorescence 635 nm, primary screen (AID 1181); conditions: higher = more signal;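 also: score merges 667 nm emission and signal to noise over triplicate slides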
# E3 ubiquitin-protein ligase XIAP (Homo sapiens), sequence (P98170 whole entry, looked up): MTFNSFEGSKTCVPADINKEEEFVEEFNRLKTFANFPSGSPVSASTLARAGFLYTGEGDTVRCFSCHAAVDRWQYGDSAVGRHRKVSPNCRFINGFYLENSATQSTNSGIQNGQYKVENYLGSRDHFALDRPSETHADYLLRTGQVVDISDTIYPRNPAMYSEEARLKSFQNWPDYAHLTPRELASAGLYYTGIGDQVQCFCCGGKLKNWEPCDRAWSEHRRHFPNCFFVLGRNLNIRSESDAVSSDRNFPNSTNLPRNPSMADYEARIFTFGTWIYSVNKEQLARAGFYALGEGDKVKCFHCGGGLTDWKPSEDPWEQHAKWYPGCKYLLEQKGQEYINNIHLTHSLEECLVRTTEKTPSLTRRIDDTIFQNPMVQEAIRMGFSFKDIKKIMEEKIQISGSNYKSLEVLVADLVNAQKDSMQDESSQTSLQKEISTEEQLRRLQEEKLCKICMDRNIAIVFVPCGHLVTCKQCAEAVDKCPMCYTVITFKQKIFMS
Compound,z-score [1],z-score [2],z-score [3],z-score [4],z-score [5],z-score [6],z-score [7],z-score [8],z-score [9],z-score [10],z-score [11],z-score [12],z-score [13],composite z-score [14],z-score [15],z-score [16],z-score [17],z-score [18],z-score [19],composite z-score [20]
CCOC(=O)[C@H](CC(C)C)NC(=O)CCC1CC(OC(=O)NCCc2ccc(F)cc2)CC2(CCCC(COC(=O)NCCc3ccc(Cl)cc3)O2)O1 (stereo not given in full),-0.977,0.248,-0.49,0.73,-1.23,-1.04,0.133 (inactive),-0.0969,-0.232,0.608 (inactive),0.182,0.0981 (inactive),-0.0687 (inactive),-0.188 (inactive),0.213 (inactive),-0.596 (inactive),-0.0646 (inactive),-0.617 (inactive),0.48,-0.247
C=COC[C@@H]1CN2[C@@H](CC[C@@H](C)[C@@H]2c2ccc(Br)cc2)C(=O)O1,-0.0396,0.566,-0.388,-1.04,-0.731,-0.284,0.347 (inactive),-0.795,-0.228,0.378 (inactive),-0.32,-4.37 (inactive),-0.345 (inactive),-3.12 (inactive),-1.01 (inactive),-0.889 (inactive),-1.03 (inactive),-1.65 (inactive),0.169,-0.0669
CO[C@H]1COC(=O)CC=C[C@@H](C)[C@H](OC)COC(=O)CCC[C@@H]1C,-0.71,-0.0523,0.0225,0.0987,0.102,-0.639,-0.399 (inactive),-0.509,-0.135,0.795 (inactive),0.855,-0.966 (inactive),0.818 (inactive),-0.526 (inactive),-0.172 (inactive),-1.45 (inactive),0.153 (inactive),0.039 (inactive),0.518,0.523
CCOC(=O)[C@H](CC(C)C)NC(=O)CCC1CC(OC(=O)NCCc2ccc(F)cc2)CC2(CCCC(COC(=O)NCCC(C)C)O2)O1 (stereo not given in full),-0.646,0.174,0.0995,0.773,-0.479,-0.488,0.152 (inactive),0.248,-0.00687,0.0692 (inactive),-0.566,1.2 (inactive),0.214 (inactive),0.322 (inactive),0.532 (inactive),0.821 (inactive),0.334 (inactive),-0.139 (inactive),0.398,0.0938
CO[C@H]1COC(=O)[C@H](C)NC(=O)[C@@H](C)COC(=O)[C@H]2CCCN2C(=O)CC=C[C@H]1C,-0.622,-0.321,-0.0694,-0.151,0.353,0.132,-0.658 (inactive),-0.0639,-1.01,-0.463 (inactive),-0.384,-0.739 (inactive),0.0177 (inactive),-2.21 (inactive),-0.655 (inactive),-0.382 (inactive),0.491 (inactive),0.206 (inactive),-0.65,-0.354
Cc1ccc(S(=O)(=O)N[C@@H]2COC(=O)[C@@H](C)COC(=O)CC=C[C@H]2C)cc1,-0.168,0.996,0.617,0.0281,0.587,0.0622,-0.396 (inactive),0.62,0.743,0.0709 (inactive),0.0896,0.426 (inactive),0.258 (inactive),0.264 (inactive),-0.413 (inactive),1.02 (inactive),0.155 (inactive),-0.73 (inactive),-0.0722,0.214
C[C@@H](c1ccccc1)N1C(=O)[C@H]2[C@H]3[C@H](O)[C@H](O)CC(=NO[C@@H]4O[C@H](CO)[C@@H](O)[C@H](O)[C@H]4O)[C@@H]3CC[C@H]2C1=O,-0.57,0.698,-0.943,0.21,-0.253,-0.688,0.418 (inactive),-0.206,-0.189,-0.644 (inactive),-0.416,0.0492 (inactive),-0.671 (inactive),-0.337 (inactive),0.14 (inactive),-0.294 (inactive),-0.403 (inactive),0.334 (inactive),-0.361,-0.254
Cn1c(=O)n2n(c1=O)[C@H]1[C@H](O)[C@@H]3O[C@@H]3C(=NOCc3ccccc3)[C@H]1CC2,0.102,-0.48,0.316,0.0846,-0.548,-0.141,-0.383 (inactive),-0.0104,-0.338,-0.508 (inactive),0.0287,0.0108 (inactive),-0.189 (inactive),-1.08 (inactive),-0.0242 (inactive),-0.186 (inactive),-0.289 (inactive),-0.265 (inactive),-0.336,-0.222
CO[C@H]1COC(=O)CC=C[C@@H](C)[C@H](OC)COC(=O)[C@@H]2CCCN2C(=O)CC=C[C@@H]1C,0.976,0.308,-0.259,0.491,-0.394,0.0843,-0.0391 (inactive),-0.83,1.22,0.572 (inactive),0.251,-1.87 (inactive),0.616 (inactive),0.52 (inactive),-0.638 (inactive),-0.055 (inactive),0.601 (inactive),0.53 (inactive),0.136,0.196
